“And” between values parts separate entries of the source, which are not always exact repeats. Equal values may be shown once. The source made the active and inactive calls. The calls were made as follows: active = hit-call score of the fitted dose curve at least 0.9, where 1 is the maximum; inactive = score below 0.9.

As a reminder, the AC50 is the concentration giving half of the maximal activity seen.

The assay can be described thus: APR_HepG2_CellLoss_1hr: Apredica 1-hour HepG2 Assay for Cell Loss (AID 2282668).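 Also: curves fitted both ways against DMSO so gain or loss of cells counts.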 The following applies: high-content imaging. On the procedure:
APR_HepG2_1hr is a cell-based, multiplexed-readout assay that uses HepG2, a human liver cell line, with measurements taken at 1 hour after chemical dosing in a 384-well plate.APR_HepG2_CellLoss_1hr is one of 10 assay component(s) measured or calculated from the APR_HepG2_1hr assay. It is designed to make measurements of cell number, a form of viability reporter, as detected with fluorescence intensity signals by HCS Fluorescent Imaging technology.Data from the assay component APR_HepG2_CellLoss_1hr was analyzed into 1 assay endpoint. This assay endpoint, APR_HepG2_CellLoss_1hr, was analyzed with bidirectional fitting relative to DMSO as the negative control and baseline of activity. Using a type of viability reporter, measures of all nuclear dna for gain or loss-of-signal activity can be used to understand the viability at the cellular-level. Furthermore, this assay endpoint can be referred to as a secondary readout, because this assay has produced multiple assay endpoints where this one serves a viability function. To generalize the intended target to other relatable targets, this assay endpoint is annotated to the cell cycle intended target family, where the subfamily is proliferation.
Cells were treated with dimethyl sulfoxide (DMSO) as a solvent control at a final concentration of 0.5% v/v or with compounds in DMSO with a resulting final DMSO concentration of 0.5% v/v. Compound treatment was done at concentrations of 0.39, 0.78, 1.56, 3.12, 6.24, 12.5, 25, 50, 100, and 200 uM in duplicate on each plate. Cells were treated with compounds for 1, 24, or 72 hr. Carbonyl […] m-chloro-phenylhydrazone (CCCP) and taxol were used as positive controls for mitochondrial function and cytoskeletal stability, respectively; DMSO served as the negative control for this experiment. Cells were fixed by the direct addition of 50 uL formaldehyde in Hank's Balanced Salt Solution (HBSS) to a final concentration of 3.7%. After incubation in the fixation medium for 30 min at room temperature (293-298 K), cells were rinsed twice with HBSS and treated with cell permeabilization buffer (16 uL of 0.5% Triton X-100) for 10 min at room temperature (293-298 K) before labeling. For mitochondrial membrane potential and mitochondrial measurements, pre-fixed cells were incubated with 50 uL of MitoTracker Red CMXRos (Invitrogen) at a concentration of 250 nM for 30 min before fixation. In the remaining cases, post-fixed cells were labeled by incubation with a multiplexed mixture of primary antibodies in HBSS for 60 min at room temperature (293-298 K) to detect immunoreactivity of c-Jun (1:500), phospho-histone H3 (1:100), phospho-histone H2A.x (1:200), p53 (1:400), alpha-tubulin (1:200) and Hoechst 33342 (2 ug/mL). Cells were labeled for multiplexed imaging on two separate plates: a) Hoechst 33342, MitoTracker Red, phospho-histone H3, and alpha-tubulin, and b) Hoechst 33342, phospho-histone H2A.x, and c-Jun. A final rinse with HBSS (50 uL) was performed before analysis. The primary and secondary antibodies for the proteins were phospho-histone H3 (rabbit anti-phospho-histone H3 and FITC-donkey anti-rabbit IgG), phospho-histone H2A.x (mouse anti-phospho-histone H2A.x and FITC-donkey anti-mouse IgG), c-Jun (rabbit anti-phospho-c-Jun and Cy3-donkey anti-rabbit IgG), p53 (sheep anti-p53 and Cy5-donkey anti-sheep IgG), alpha-tubulin (mouse anti-alpha-tubulin and Cy5-donkey anti-mouse IgG). These antibodies are available as the CellCiphr HepG2 assay kit (Millipore).Digital images of each well were captured using a Cellomics ArrayScan VTI (Thermo Scientific Cellomics) (0.8 NA objective, 0.63x optical coupler, and XF-93 filter set) at 20x magnification. The images were acquired using the autofocus feature of the ArrayScan instrument, which entails the following steps. First, the camera focuses on channel 1 (Hoechst 33342), where nuclei are identified. Second, a Z offset of 1 um is used for capturing mitochondria (MitoTracker Red). […]
In the case of `C=CCC1=C(C)[C@@H](OC(=O)[C@@H]2[C@@H](C=C(C)C)C2(C)C)CC1=O`, the result was inactive.

Take `COC(=O)c1ccccc1C(=O)OC`: the call was inactive.

As to `C#CCOS(=O)OC1CCCCC1Oc1ccc(C(C)(C)C)cc1` (stereo not given), the outcome was inactive.

For the compound `CO/C=C(/C(=O)OC)c1ccccc1Oc1cc(Oc2ccccc2C#N)ncn1`, the result was inactive.

Consider `CC(C)Oc1cc(-n2nc(C(C)(C)C)oc2=O)c(Cl)cc1Cl`, for which the compound was classed as inactive.

In the case of `CC(Oc1ccc(Cl)cc1Cl)C(=O)O` (stereo not given), the result was inactive.

With `OC(c1ccc(Cl)cc1)(c1cncnc1)c1ccccc1Cl` (stereo not given), the outcome was inactive.

In the case of `CCOC(=O)CC(SP(=S)(OC)OC)C(=O)OCC` (stereo not given), the call was inactive.

`N#Cc1nn(-c2c(Cl)cc(C(F)(F)F)cc2Cl)c(N)c1S(=O)C(F)(F)F` (stereo not given): the compound was called inactive.

On to `CCOP(=S)(OCC)SCn1c(=O)oc2cc(Cl)ccc21`, for which the result was inactive.

Regarding `COc1cnc(OC)n2nc(NS(=O)(=O)c3c(OCC(F)F)cccc3C(F)(F)F)nc12`, the outcome was inactive.

As for `CN(C)C(=S)SSC(=S)N(C)C`, the compound was classed as inactive.

For `CCCCNC(=O)n1c(NC(=O)OC)nc2ccccc21`, the compound was called inactive.

With `CCCCNC(=O)OCC#CI`, the concentration at half-maximal activity (AC50) was 100 µM (active) and 129 µM (active).

Turning to `COc1ccc(C(c2ccc(OC)cc2)C(Cl)(Cl)Cl)cc1`, the compound was called inactive.

Consider `CCCC1COC(Cn2cncn2)(c2ccc(Cl)cc2Cl)O1` (stereo not given), for which the result was inactive.

For `COc1nc(NC(C)C)nc(NC(C)C)n1`, the outcome was inactive.

Consider `CNC(=O)ON=CC(C)(C)SC`, for which the result was inactive.

For `Cc1c(F)c(F)c(COC(=O)C2C(/C=C(\Cl)C(F)(F)F)C2(C)C)c(F)c1F` (stereo not given), the compound was called inactive.

As for `CC1COC(Cn2cncn2)(c2ccc(Oc3ccc(Cl)cc3)cc2Cl)O1` (stereo not given), the outcome was inactive.

As to `CCCCC(CC)COC(=O)c1ccccc1C(=O)OCC(CC)CCCC` (stereo not given), the outcome was inactive.

With `CCCN(CCC)c1c([N+](=O)[O-])cc(S(N)(=O)=O)cc1[N+](=O)[O-]`, the AC50 is 66.6 µM (active).

Turning to `CNC(=S)S`, the result was inactive.

With `C=CCC1=C(C)C(OC(=O)C2C(C=C(C)C)C2(C)C)CC1=O` (stereo not given), the compound was called inactive.

Regarding `COC(=O)C(C)Oc1ccc(Oc2ccc(Cl)cc2Cl)cc1` (stereo not given), the call was inactive.

For `Cc1cc(Cl)ccc1OCC(=O)O`, the result was inactive.

Turning to `N#CC(CCc1ccc(Cl)cc1)(Cn1cncn1)c1ccccc1` (stereo not given), the outcome was inactive.

As to `CCCCOC(=O)c1ccccc1C(=O)OCCCC`, the compound was called inactive.

On to `CS/C(C)=N/OC(=O)N(C)SN(C)C(=O)O/N=C(\C)SC`, for which the AC50 is 45.7 µM (active).

As to `O=C(Nc1ccccc1)Nc1ccnc(Cl)c1`, the outcome was inactive.

Consider `CC1=C(C(=O)Nc2ccccc2)SCCO1`, for which the compound was classed as inactive.

For the compound `CON(C)C(=O)Nc1ccc(Cl)c(Cl)c1`, the compound was called inactive.

For the compound `CCON=C(CC)C1=C(O)CC(c2c(C)cc(C)cc2C)CC1=O` (stereo not given), the outcome was inactive.

Turning to `CCOc1cc(Oc2ccc(C(F)(F)F)cc2Cl)ccc1[N+](=O)[O-]`, the outcome was inactive.

On to `COP(=S)(OC)Oc1nc(Cl)c(Cl)cc1Cl`, for which the outcome was inactive.

For `COP(N)(=O)SC` (stereo not given), the result was inactive.

Regarding `N#Cc1cc(Br)c(O)c(Br)c1`, the outcome was inactive.

In the case of `COC(=O)N(OC)c1ccccc1COc1ccn(-c2ccc(Cl)cc2)n1`, the outcome was inactive.

For the compound `CCNc1nc(Cl)nc(NCC)n1`, the compound was classed as inactive.

For the compound `Oc1ccccc1-c1ccccc1`, the compound was classed as inactive.

These data come from PubChem BioAssay (EPA / NIEHS).
